# Source: PubChem
# SMN2 splice enh = enhancers of SMN2 splice variant expression. HEK293 SMN2-luciferase splicing reporter, luminescence, 30-36 h. Potency, µM (highest dose often 46.1 µM), most hits filed as activators. 210,000 compounds, 2.8% hits. AID 1458; further: nearly all actives have a fitted effect of over 55% in size
#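 HEK293 cells carry an SMN2 minigene-luciferase reporter in which exon 7 inclusion puts luciferase in frame. Cells were seeded at 2000 cells/well, attached for 10-12 hours, then exposed to compounds for 30-36 hours at 37C before ONE-Glo luminescence.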
# ELG1 genotoxic = genotoxicity induction in ELG1-luciferase HEK293T cells | HEK293T ELG1-luciferase reporter, luminescence, 16 h | Potency, µM (doses to about 46 µM), most hits filed as activators | 330,000 compounds, 1.3% hits; further: nearly all actives have a fitted effect of over 60% in size
#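 DMSO vehicle served as control against compound-treated ELG1-luciferase HEK293T cells; exposure lasted 16 hr at 37 °C and 5% CO2, followed by ONE-Glo luminescence detection after 30 min.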
# uPA surface inh = blocks generation of uPA at the cell surface. 330,000 compounds, 0.31% hits. cell surface uPA generation assay, qHTS. Potency, µM (doses to about 38.3 µM), usual class: inhibitors; active means well fitted inhibition curve with a large enough effect; inconclusive means small, poorly fitted or top-dose-only effect; inactive means no such curve, though single readings can be large or run the other way; tested in mouse RAW 264.7 cells; further: nearly all actives have a fitted effect of over 55% in size
# Rab9 promoter act = activators of Rab9 promoter | Huh7 Rab9 promoter-luciferase reporter, luminescence, 24 h | Potency, µM (highest dose often 9.22 µM), hits mostly activators | 320,000 compounds, 2.8% hits | AID 485297; further: nearly all actives have a fitted effect of over 60% in size
#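 Stable Rab9-luc Huh7, 1500 cells/well, 2 h settle; cmpd in DMSO, 24 h, 37 °C/5% CO2; luciferase reagent 10 min RT; luminescence.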
# FLuc counter = counter-screen for miR-21 project: firefly luciferase inhibitors or activators | purified FLuc, Km substrates, luminescence inhibition | Potency, µM (top dose mostly 57.5 µM), most hits filed as inhibitors | 360,000 compounds, 6.9% hits; further: nearly all actives have a fitted effect of over 55% in size
# Target sequence (P08659 whole entry, looked up): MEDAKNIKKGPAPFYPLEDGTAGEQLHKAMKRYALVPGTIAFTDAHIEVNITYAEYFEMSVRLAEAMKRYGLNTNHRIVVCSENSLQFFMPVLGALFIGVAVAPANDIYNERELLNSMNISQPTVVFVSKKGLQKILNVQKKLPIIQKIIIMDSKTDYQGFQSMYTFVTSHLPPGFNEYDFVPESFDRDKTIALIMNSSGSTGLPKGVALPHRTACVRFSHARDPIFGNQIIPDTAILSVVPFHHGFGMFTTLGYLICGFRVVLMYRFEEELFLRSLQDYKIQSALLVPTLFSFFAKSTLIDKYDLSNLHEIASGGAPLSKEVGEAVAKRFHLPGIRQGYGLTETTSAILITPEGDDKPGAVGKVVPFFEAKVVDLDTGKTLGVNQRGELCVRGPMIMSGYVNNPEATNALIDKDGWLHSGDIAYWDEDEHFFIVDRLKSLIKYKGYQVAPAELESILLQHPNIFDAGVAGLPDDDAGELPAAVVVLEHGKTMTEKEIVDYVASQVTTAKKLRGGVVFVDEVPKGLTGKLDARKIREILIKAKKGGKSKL
#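 Purified P. pyralis luciferase (10nM final) with 10uM D-luciferin and 10uM ATP (Km levels) in 50mM Tris acetate pH 7.5, 10mM Mg acetate, 0.01% Tween-20, 0.05% BSA; qHTS 6-point titration, ~60 µM downward; luminescence read.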
# NPC1 prom act = NPC1 promoter activation; Potency, µM (titrated, usually from 9.22 µM), hits mostly activators; 320,000 compounds, 2.4% hits; AID 485313; Huh7 NPC1 promoter luciferase reporter, 24 h; further: nearly all actives have a fitted effect of over 60% in size
#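 Huh7 cells stably carrying NPC1 promoter–luciferase, plated in Opti-MEM with 10% FBS for 2 h, were exposed to compound in DMSO for 24 h at 37 °C; luciferase reagent was added for 10 min and luminescence read.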
# Hits are given with their value; 0 = inactive; ? = inconclusive; - = no result shown; [ ] = another dose, or the depositor's remark. Sampled rows, rich in hits. Any-hit rate of the full collection: about 7.3%. Unless noted, the call rests on the fitted dose curve; in most records, active means well fitted curve in the direction sought with a large enough effect; inconclusive means small, poorly fitted or top-dose-only effect, or another doubt; inactive means no such curve, though single readings can be large; an effect the other way counts as inactive or inconclusive.
SMILES,SMN2 splice enh,ELG1 genotoxic,uPA surface inh,Rab9 promoter act,FLuc counter,NPC1 prom act
COc1ccc(Cl)cc1N=Nc1ncc[nH]1,0,-,-,-,-,-
CCC(=O)n1nc(-c2ccco2)nc1SCc1ccccc1,?,?,0,0,15.1µM,0
Cn1ncc(Cl)c1C(=O)Nc1ccc2c(c1)OCO2,-,0,0,0,0,0
Cc1cc(C)n2nc(-c3ccc(Cl)cc3)nc2n1,16µM,-,-,-,15µM,-
Cc1cccc(NC(=O)CSc2nnc(NC(=O)C3CCC3)s2)c1,-,0,0,0,0,0
Cc1ccc2nc(-c3cc(NC(=O)COc4ccc(C)c(C)c4)ccc3Cl)oc2c1,0,-,-,-,?,-
Cc1ccc(-n2ncc3c(NCc4ccccc4)ncnc32)cc1C,-,-,-,-,21µM,-
Nc1cccc2c1C(=O)N(CCOc1ccccc1F)C2=O,-,0.41µM,0,0.35µM,0.76µM,0.35µM
CC[n+]1c(/C=C/c2ccc(N(C)C)cc2)ccc2ccccc21,0,0,0,0,?,0
CCCCCOc1ccc(C(=O)NC(CCC)C(=O)O)cc1 (stereo not drawn),0,0,0,0,0,0
O=c1oc(-c2ccc([N+](=O)[O-])cc2)nc2ccc(O)cc12,0,0,0,?,15µM,0
Cn1c(SCC(=O)Nc2ccc(N3CCOCC3)cc2)nnc1-c1ccco1,-,0,0,0,17µM,0
CC(=O)Nc1ccc(-c2csc(N/N=C\c3ccncc3)n2)cc1,-,0,0,0,7.6µM,0
CCN(CC)c1ccc(-c2nc3cnccc3n2C)cc1,?,?,0,4µM,4.8µM,4µM
COc1ccc(CCNC(=O)CCn2c(=O)c3ccccc3n(CC(=O)Nc3ccccc3F)c2=O)cc1OC,0,-,-,-,0,-
O=C(c1cccs1)N(CCN1CCCCC1)CC1CCCN(C2CCCC2)C1 (stereo not drawn),-,0,0,?,17µM,0
Cc1[nH]c2ccccc2c1C(=O)C(=O)Nc1ccc2c(c1)OCO2,-,0,0,?,17µM,?
O=C(NCc1ccc(F)cc1)c1cc(Sc2ccc(F)cc2F)nc2ccccc12,-,-,-,-,0,-
Cc1cc(NC(=O)CCCn2c(C)c3cnn(-c4ccccc4)c(=O)c3c2C)ccc1Br,0,-,-,-,0,-
Clc1ccsc1-c1ccnc(-n2cccc2)n1,0,0,0,0,17µM,0
O=c1oc2ccccc2c(Nc2ccc(F)cc2)c1[N+](=O)[O-],0,0,?,0,?,0
O=C1NC(=Nc2ccccc2)S/C1=C\c1cccn1-c1ccccc1,?,?,0,0,11µM,0
N#CCCN(C(=O)CSc1ncccn1)c1ccc2c(c1)OCCO2,-,0,0,0,0,0
COc1cccc(-c2cc(C(=O)NC3CCCC3)no2)c1,11µM,1.8µM,0,0.63µM,4.3µM,1.4µM
COc1cccc(NC(=O)Nc2cc(C)ccc2OC)c1,-,0,0,0,?,0
SMILES,SMN2 splice enh,ELG1 genotoxic,uPA surface inh,Rab9 promoter act,FLuc counter,NPC1 prom act
COc1ccc(-c2cc(=O)c3cc(F)ccc3[nH]2)cc1,0,0,0,0,?,0
O=C(O)c1cc(S(=O)(=O)Nc2ccc3c(c2)OCCO3)c(Cl)cc1Cl,0,9.2µM,0,0,?,0
C=CCSc1n[nH]c(-c2ccc(OCCC)cc2)n1,11µM,4.6µM,-,2µM,11µM,2.5µM
COc1ccc(OC)c(NC(=O)c2ccc(OC3CSC3)cc2)c1,0,0,0,0,10.7µM,0
O=C(Nc1ccc(Cl)c(Cl)c1)Nc1ccc(Br)cc1F,0,0,0,0,0,0
CN(C)/C=N/C(=S)Nc1ccc(Cl)cc1Cl,?,20.6µM,0,?,19µM,?
O=C(N/N=C/c1ccc2ccccc2c1)c1ccc(COc2ccc3c(c2)CCC3)o1,?,?,0,?,2.7µM,?
S=C(NCCc1ccccc1)NCc1cccs1,10µM,?,0,?,?,?
COc1ccc(-c2cc(C(=O)OCC(=O)NC3CC3)c3ccccc3n2)cc1,-,0,?,0,3.79µM,0
Cc1ccc(/C=N/NC(=O)c2ccccn2)o1,?,?,0,?,24µM,?
CCn1ccc2cc(S(=O)(=O)N3CCCN(C(=O)Nc4ccc(C)cc4)CC3)ccc21,-,-,-,-,0,-
COc1ccc2c(c1)CC/C(=C\c1ccc(C)o1)C2=O,-,?,?,2.82µM,2.39µM,2.51µM
CSc1ccc(CNC(=O)c2ccc(NC(=O)c3nsc4ccccc34)cc2)cc1,-,-,-,-,6µM,-
O=C(NC12CC3CC(CC(C3)C1)C2)c1ccc(Br)o1,-,0,0,0,17µM,0
CCC(=O)Nc1ccc(OCc2nc3ccccc3s2)cc1,5µM,2.9µM,0,0.63µM,4.3µM,2µM
COc1ccc(N(C(=O)c2csnn2)C(C(=O)NC2CCCC2)c2ccccc2)cc1 (stereo not drawn),-,0,0,0,0,0
Cc1cc(C(=O)Nc2cccc([N+](=O)[O-])c2C)cs1,-,0,0,0,0,0
O=C1CC2(CCCC2)CC(=O)N1CCCCNCC1COc2ccccc2O1 (stereo not drawn),0,-,-,-,-,-
CC(C)(C)c1ccc(C(=O)Nc2cccnc2)cc1,-,2.31µM,?,3.98µM,2.69µM,2.82µM
CC(=O)N1c2ccc(S(=O)(=O)NCC3CCC(C(=O)NC(C)(C)C)CC3)cc2CC1C (stereo not drawn),-,-,-,-,0,-
CCCCOc1ccc(C(=O)N/C(=C/C=C/c2ccccc2)C(=O)O)cc1,0,0,0,0,15µM,0
C=Cc1ccc(CN2C(=O)N(c3ccc(C)c(C)c3)S(=O)(=O)c3ccccc32)cc1,-,-,-,-,0,-
CCN(CC)S(=O)(=O)c1ccc2c(c1)N(CC(=O)Nc1ccc(F)cc1)C(=O)CO2,0,-,-,-,0,-
N#Cc1nc(/C=C/c2ccc(F)cc2)oc1N1CCN(c2ccccc2)CC1,0,-,-,-,0,-
O=C(N/N=C/c1ccc(F)c(F)c1)c1cc2c(s1)-c1ccccc1CC2,0,0,0,0,0,0
SMILES,SMN2 splice enh,ELG1 genotoxic,uPA surface inh,Rab9 promoter act,FLuc counter,NPC1 prom act
CCS(=O)(=O)c1nc(S(=O)(=O)c2ccc(Cl)cc2)c(NCc2ccc(Cl)cc2)s1,0,-,-,-,0,-
Cc1ccc(-c2noc(COc3ccccc3C)n2)cc1,0,?,0,0,21µM,0
Cc1ccc(-n2ncc3ccccc3c2=O)cc1Cl,14µM,?,0,2.8µM,5.4µM,2.5µM
COc1ccc(/C=C2\CCC/C(=C\C=N\N(C)C)C2=O)cc1,0,0,11µM,0,11µM,0
Cc1ccc(S(=O)(=O)Nc2ccc3c(c2)OCCO3)cc1C,-,0,0,0,21µM,0
C=CCSc1n[nH]c(-c2cccs2)n1,-,0,0,0,?,0
O=[N+]([O-])c1ccc(NN=Cc2cccc([N+](=O)[O-])c2)cc1,-,-,0,-,-,-
Cc1cccc2c(N=Nc3ccccc3)c(O)[nH]c12,-,5.2µM,0,2µM,1.5µM,1.4µM
COc1ccc(C(=O)Nn2c(SCc3cccc([N+](=O)[O-])c3)nc3ccccc3c2=O)cc1,-,0.73µM,0,3.5µM,5.4µM,4µM
